# Measured values published in publication PMC4336329 (PLoS ONE, 2015).
# Among all 310,000 compounds or so, about 2,200 (0.71%) showed an effect of 50% or more. Effects have a minus sign here. The sample as a whole holds a higher share of strong results than the screen did.
# Target: human ether-à-go-go-related gene (hERG) potassium channel (human, UniProt Q12809)
# Assay: primary screen, population patch clamp on CHO cells stably expressing hERG; higher = less effect of the substance
# human ether-à-go-go-related gene (hERG) potassium channel, sequence (Q12809 whole entry, looked up): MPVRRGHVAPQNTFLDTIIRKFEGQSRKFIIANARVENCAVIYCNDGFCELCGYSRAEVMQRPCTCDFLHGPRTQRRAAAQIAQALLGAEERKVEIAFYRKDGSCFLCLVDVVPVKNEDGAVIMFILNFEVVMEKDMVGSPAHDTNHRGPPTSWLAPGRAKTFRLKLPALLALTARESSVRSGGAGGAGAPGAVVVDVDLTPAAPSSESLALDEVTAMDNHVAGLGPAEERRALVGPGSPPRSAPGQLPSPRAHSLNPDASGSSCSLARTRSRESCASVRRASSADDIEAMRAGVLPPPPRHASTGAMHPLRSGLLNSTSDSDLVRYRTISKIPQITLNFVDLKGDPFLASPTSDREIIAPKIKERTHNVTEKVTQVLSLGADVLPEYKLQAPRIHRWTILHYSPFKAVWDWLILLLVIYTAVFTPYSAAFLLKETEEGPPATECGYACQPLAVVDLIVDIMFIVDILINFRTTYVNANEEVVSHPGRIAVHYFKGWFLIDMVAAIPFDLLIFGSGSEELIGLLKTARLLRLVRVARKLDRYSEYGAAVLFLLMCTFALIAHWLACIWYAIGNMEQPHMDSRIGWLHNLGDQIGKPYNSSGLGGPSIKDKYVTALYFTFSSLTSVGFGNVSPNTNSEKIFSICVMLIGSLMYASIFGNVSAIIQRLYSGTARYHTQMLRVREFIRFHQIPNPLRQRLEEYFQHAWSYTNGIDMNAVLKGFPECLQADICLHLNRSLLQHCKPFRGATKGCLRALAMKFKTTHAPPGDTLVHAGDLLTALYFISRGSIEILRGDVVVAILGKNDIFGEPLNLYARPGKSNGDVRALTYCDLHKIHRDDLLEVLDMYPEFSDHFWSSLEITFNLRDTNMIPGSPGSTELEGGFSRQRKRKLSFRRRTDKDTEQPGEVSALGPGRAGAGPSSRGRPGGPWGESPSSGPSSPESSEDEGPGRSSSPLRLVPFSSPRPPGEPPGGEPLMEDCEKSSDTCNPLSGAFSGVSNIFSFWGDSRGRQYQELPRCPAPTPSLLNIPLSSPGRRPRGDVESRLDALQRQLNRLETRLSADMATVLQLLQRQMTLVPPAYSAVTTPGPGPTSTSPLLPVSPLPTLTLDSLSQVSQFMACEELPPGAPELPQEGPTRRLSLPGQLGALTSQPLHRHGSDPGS
row,SMILES,"hERG current change (%, negative = inhibition) at 1uM [%]"
1,CCCc1cc(=O)oc2cc(C)cc(OCC(=O)NCc3ccncc3)c12,-48
2,COc1ccc(NS(=O)(=O)c2ccc(/C=C/C(=O)O)cc2)cc1S(=O)(=O)N1CCOCC1,10.7
3,Cc1cccc(-c2ncc(CN3CCN(C4CCCC4)C(CCO)C3)cn2)c1 (stereo not drawn),-15.1
4,Cc1cc(NC(=O)CSc2nc3c(c(=O)n2-c2ccc(Br)cc2)SCC3)no1,6.41
5,COC(=O)c1cc(NC(=O)CN2CCC(C(N)=O)(N3CCCCC3)CC2)cc(C(=O)OC)c1,5.65
6,CCOC(=O)C(Cc1ccccc1)(NC(C)=O)C(=O)OCC,14.4
7,COc1ccc(OC)c(NC(=O)CSc2nc(=O)n(Cc3ccccn3)c3c2CCC3)c1,-2.43
8,c1ccc(OCc2nn3c(-c4ccccn4)nnc3s2)cc1,12.2
9,CCCOC(=O)c1ccc(NS(=O)(=O)c2cccs2)cc1,8.05
10,Cc1ccc(NC(=O)N2CCN(C/C=C/c3ccccc3)CC2)cc1,-10.7
11,CCCn1c(N2CCN(CC(=O)NCc3cccs3)CC2)nc2ccccc21,-62.7
12,Cn1cccc1/C=N/N1CCN(Cc2ccc(Cl)cc2)CC1,3.9
13,O=C(NCCCN1CCOCC1)C1(c2ccccc2)CCOCC1,19.2
14,Cc1ccc(CN2C3CCCC2CC(NC(=O)c2ccc(C)cc2)C3)cc1 (stereo not drawn),-77.3
15,O=C(CCS(=O)(=O)c1ccc2c(c1)NC(=O)CO2)NCCc1ccccc1,9.02
16,O=C(O)c1cncc(Br)c1,8.7
17,Cc1ccc(C(=O)NCCN2C3=NC[C@H](C(C)C)N3C[C@H]2Cc2ccc(O)cc2)cc1Br,0.0506
18,COc1ccc(C(=O)C2CCCN(Cc3cc(Cl)ccc3O)C2)c(OC)c1 (stereo not drawn),12.6
19,Clc1ccccc1CSc1nnc(-c2cccnc2)n1Cc1ccco1,-14.2
20,Cc1ccc(Cn2c(SCC(C)C)nc3c2c(=O)[nH]c(=O)n3C)cc1,9.48
21,COC(=O)[C@H]1C[C@H]1[C@@H](NC(=O)c1cccnc1)c1ccccc1,11.4
22,O=C(Nc1cccc(-c2cccc(F)c2)c1)C1CCN(C2CCC2)CC1,-26.1
23,COc1ccc(CN2CCC(CO)(Cc3cccc(C(F)(F)F)c3)CC2)cc1Cn1cccn1,-35.3

row,SMILES,"hERG current change (%, negative = inhibition) at 1uM [%]"
1,Cc1cccc2sc(N(CCCN(C)C)C(=O)c3ccco3)nc12.Cl,-54.8
2,COc1ccc(CCn2c(=N)c(C(=O)NCc3ccco3)cc3c(=O)n4cccc(C)c4nc32)cc1,-76.6
3,COc1ccc(CCNC(=O)c2c(C)nc3ccccn23)cc1,4.94
4,COc1cc(Cl)c(C)cc1NC(=O)CSc1sc2c(O)cc(=O)[nH]c2c1C#N,18.7
5,CCN=C1SC(CC(=O)Nc2ccc(C(F)(F)F)cc2)C(=O)N1CC (stereo not drawn),1.51
6,CCn1c2ccccc2c2cc(NC(=O)CSc3nnnn3-c3ccccc3)ccc21,9.35
7,CN1CCN(c2nc(Nc3ccc(F)cc3)nc(Nc3ccc(F)cc3)n2)CC1,-0.878
8,CCOc1ccc(Nc2nc(N)nc(CCl)n2)cc1,7.02
9,Oc1ccccc1N1CCN(Cc2ncc(-c3ccccc3)o2)CC1,7
10,Cc1nc2ccc([N+](=O)[O-])cc2c(=O)n1Cc1ccc(Cl)cc1,10.5
11,O=C(CN1C(=O)NC2(CCCC2)C1=O)Nc1ccc(Cl)c(C(F)(F)F)c1,9.87
12,CCCCOC(=O)c1nc(Cl)c(Cl)c(N)c1Cl,12
13,O=C(CSc1nnc(CNC(=O)c2ccccc2F)o1)Nc1cccc(C(F)(F)F)c1,16
14,CCNC(=O)NC(=O)COC(=O)CNC(=O)COc1ccccc1,14.5
15,O=C(c1ccco1)N1CCCN(Cc2nc(Cc3ccccc3)no2)CC1,1.8
16,CN1CCN(c2ccc(NC(=O)c3cc4ccccc4o3)cc2)CC1,-14.8
17,Cc1ccc2cc(CCNC(=O)c3ccc(S(=O)(=O)N4CCOCC4)cc3)c(=O)[nH]c2c1C,11.8
18,Cc1cc(C)c2nc(N3CCC(C(=O)NCc4cccnc4)CC3)sc2c1,-50.6
19,CCN(CC)CCN(C(=O)C1=COCCO1)c1nc2cc3c(cc2s1)OCO3.Cl,-63.3
20,O=C1OC(NC(=O)c2ccccc2)C(n2cc(CO)nn2)=C1Cl (stereo not drawn),-3.22
21,COCCCn1c(SCC(=O)NCc2ccccc2)nc2ccccc2c1=O,-8.03
22,COc1ccc(NC(=S)N(CCc2ccc(OC)c(OC)c2)Cc2ccccn2)cc1,0.952
23,Cc1ccccc1CSc1nnc(-c2ccccn2)n1C,10.8

row,SMILES,"hERG current change (%, negative = inhibition) at 1uM [%]"
1,CC(C1CC2CCC1C2)n1c(COc2ccccc2F)nnc1SCC(N)=O (stereo not drawn),-1.9
2,O=C(Cn1ccc([N+](=O)[O-])n1)N1CCCCCC1,13.1
3,COC(=O)/C=c1/s/c(=C(\C#N)C(=O)NCc2ccco2)n(-c2ccccc2)c1=O,14.8
4,COc1cccc(CC2(CO)CCCN(Cc3ccc(C)s3)C2)c1 (stereo not drawn),-10.6
5,C/C=C\C(=O)Nc1cccc(C2=NOC3(C2)C[C@@H](C(N)=O)N(C(=O)c2ccccc2)C3)c1 (stereo partly drawn),11.6
6,C(=C\c1ccccc1)/CSc1nnc(-c2ccncc2)n1Cc1ccco1,-26.9
7,CCC(Cc1ccccc1)NS(=O)(=O)c1csc(C(N)=O)c1 (stereo not drawn),22.5
8,O=C(N/C(=C\c1cccs1)C(=O)N1CCCCCC1)c1ccccc1,1.61
9,CS(=O)(=O)N(CC(=O)N1CCc2ccccc2C1)c1ccc(Br)cc1,13.4
10,Cc1ccc(CN2C3=NCCCN3c3ccccc32)cc1.Cl,-29.6
11,CCC1=Nc2cc(C(=O)NCCCN3CCOCC3)ccc2Sc2ccc(Br)cc21,15.9
12,Cc1ccc(C[n+]2c(-c3ccc(C)cc3)cc(-c3ccc(C)cc3)cc2-c2ccc(C)cc2)cc1.[O-][Cl+3]([O-])([O-])[O-],-61.7
13,C[C@@H](C(=O)OCC(=O)NCCc1ccc(S(N)(=O)=O)cc1)N1C(=O)C2CCCCC2C1=O (stereo partly drawn),12
14,CC(=O)Oc1ccc2c3c(c(=O)oc2c1C)CCCC3,15.5
15,CC(C)C(=O)N1CCN(c2ccccc2NC(=O)c2ccc([N+](=O)[O-])o2)CC1,-23.5
16,O=c1[nH]c(=O)n(Cc2ccco2)c2c1C(C(F)(F)F)(C(F)(F)F)N=C(Cc1ccccc1)N2,6.17
17,CCOC(=O)c1cc(-c2ccc(Cl)cc2)nc2c1c(C)nn2CCC#N,10.9
18,OC1CCCN(CC(O)COc2ccc(-c3ccccc3)cc2)C1 (stereo not drawn),-0.151
19,CCCn1c2c(c(=N)c3c1CCC3)CCC2.I,8.15
20,COc1ccc(OCC(O)Cn2c(=N)n(CCN3CCCCC3)c3ccccc32)cc1.Cl (stereo not drawn),-51.2
21,O=C(CCCc1ccccc1)N1CCN(C2CCCCC2)CC1,-23.6
22,O=C(c1ccc(-c2ccc([N+](=O)[O-])cc2)o1)N1CCCCCCC1,-6.48
23,C/C(=N/NC(=O)c1ccco1)c1cccc(NC(=O)c2ccc(C)o2)c1,-8.71

row,SMILES,"hERG current change (%, negative = inhibition) at 1uM [%]"
1,COc1ccc(COC(=O)C2=C(C)NC(=O)NC2c2ccc(OC)c(OC)c2)cc1 (stereo not drawn),12.4
2,O=C(OCCN(CCOC(=O)c1ccncc1)S(=O)(=O)c1cccs1)c1ccncc1,-51.5
3,Cc1ccc(N2C(=O)C(CN3CCCCC3)C2c2ccccc2)cc1 (stereo not drawn),-4.6
4,N=c1c(C(=O)NC2CCCC2)cc2c(=O)n3ccccc3nc2n1CCN1CCOCC1,-94.2
5,O=C(c1ccc(Cl)cc1)C1CCCN(Cc2ccc3nonc3c2)C1 (stereo not drawn),0.831
6,COCCn1c(SCC(=O)N2CC(=O)Nc3ccccc32)nc2ccccc2c1=O,-3.74
7,O=C(CSc1ccc2nnc(-c3ccccn3)n2n1)N1CCN(c2ccccc2)CC1,-89.9
8,Cc1ccc(N2CCN(CCCN3C(=O)C4CCCN4C3=O)CC2)cc1.Cl (stereo not drawn),4.77
9,CCn1c(CN2CCN(Cc3ccc(C)cc3)C(CCO)C2)nc2ccccc21 (stereo not drawn),-50.5
10,COc1cc(NC(=O)[C@H]2CSCN2C(=O)[C@@H]2CCC(=O)N2)cc(OC)c1OC,10.8
11,c1ccc(CNc2c3ccccc3nc3ccccc23)cc1,-74.5
12,Cc1ccc(Cl)cc1S(=O)(=O)N1CCC(C(=O)NC2CCN(Cc3ccccc3)CC2)CC1,-66.1
13,Fc1cccc(Cl)c1Cn1nnc2c(N3CCC4(CC3)OCCO4)ncnc21,13.7
14,CCOC(=O)C1=C[C@]2(CC)CCCN3CCc4c(n1c1ccccc41)[C@@H]32,-95.5
15,COc1ccccc1C(=O)N/C(=C/c1ccc(Br)cc1)C(=O)NCCCn1ccnc1,-84.8
16,Cc1ccccc1CN1CCN(CC(=O)NC(C)c2ccccc2)CC1 (stereo not drawn),3.82
17,Cc1cc(C)cc(N2C(=O)NC(=O)/C(=C\c3cccn3-c3ccccc3)C2=O)c1,-0.0202
18,COC(=O)C(NC(C)=O)(Nc1ccc(Br)cn1)C(F)(F)F (stereo not drawn),6.68
19,CCc1ccc2oc(-c3ccc(OC)cc3)cc(=[NH+]c3cccc(C(=O)O)c3)c2c1.F[B-](F)(F)F,4.56
20,CN1CCCN(C(=O)/C=C/c2ccc(F)cc2)CC1,-5.11
21,CSc1ncc(Sc2ccccc2)c(C(=O)O)n1,10.3
